The panel holds about 83,000 compounds, 20% with a hit somewhere; the sample as a whole holds those more often.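 Percent growth is the endpoint: 0 to 100 indicates growth inhibition (40 means 60% inhibition), 0 means no net growth, and negative values indicate cell death.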 Values without a mark were called inactive. Activity calls are given as the source filed them. How the source made its calls: active means growth percent below 10; inactive means the rest.

Test in all cases: NCI-60 one-dose screen, 48 h (100 = growth as untreated, 0 = no growth, -100 = all killed)
Settings in all cases: 10 µM unless noted

For experiment [1], the system named is HT29 colon.
The subject of experiment [2] is SNB-75 CNS.
In experiment [3] the test system is SNB-19 CNS.
Experiment [4] relates to U251 CNS.
The test system of experiment [5] is PC-3 prostate.
The subject of experiment [6] is SK-MEL-5 melanoma.
Experiment [7] concerns LOX IMVI melanoma.
Experiment [8] deals with SK-MEL-28 melanoma.
In experiment [9] the test system is SK-MEL-2 melanoma.
For experiment [10], the system named is SN12C renal.
For experiment [11], the system named is UO-31 renal.
For experiment [12], the system named is ACHN renal.
The subject of experiment [13] is CAKI-1 renal.
Experiment [14] relates to A498 renal.
Experiment [15] relates to CCRF-CEM leukemia.
Experiment [16] concerns MOLT-4 leukemia.
In experiment [17] the test system is SR leukemia.
The subject of experiment [18] is UACC-62 melanoma.
Experiment [19] deals with EKVX NSCLC.
The test system of experiment [20] is TK-10 renal.

As to `CC1(C)OC(=O)C(=Cc2ccccc2Br)C(=O)O1`, the growth in experiment [1] was 103%; in experiment [2], 81.8%; in experiment [3], 94.3%; in [4], 96.8%; in experiment [5], 92.5%; in experiment [6], 97.6%. In addition, the growth in experiment [7] was 94.1%; in experiment [8], 115%; in experiment [9] it was 97.6%; in experiment [10] it was 96.6%; in experiment [11], 92.2%; in experiment [12], 102%. The growth in [13] is 94.8%; in experiment [14], 105%; in experiment [15], 98.2%; in experiment [16], 99.5%; in experiment [17], 79.7%.

On to `CCC[C@H](N[C@@H](C)C(=O)N1[C@H](C(=O)O)C[C@@H]2CCCC[C@@H]21)C(=O)OCC`, for which the growth in experiment [1] was 100%; in experiment [2] it was 112%; in experiment [3], 104%; in experiment [4], 93.6%; in [5], 91.8%; in experiment [18] it was 104%. Moreover, the growth in experiment [7] was 89.8%; in [8], 123%; in [9], 112%; in experiment [19], 111%; in experiment [10], 101%; in experiment [11], 77.4%. For the same compound, the growth in experiment [20] was 113%; in experiment [12], 90.8%; in experiment [13], 102%; in experiment [14] it was 98.9%; in [15], 105%; in experiment [16] it was 115%.

Turning to `O=C1CN(CO)C(=O)CN1CO`, the growth in experiment [1] is 109%; in [2], 94.2%; in experiment [3], 101%; in [4], 100%; in experiment [5], 95.4%; in [18], 98.3%. Also, the growth was 99.7% in experiment [7]; 112% in experiment [8]; 121% in experiment [9]; 114% in [19]; 99.3% in experiment [10]; 87.7% in experiment [11]. The growth in experiment [20] is 124%; in experiment [12] it was 97.6%; in experiment [13], 94.8%; in experiment [14], 94%; in experiment [15] it was 92.8%; in experiment [16], 105%.

As to `CCOC(=O)C1=C(COCCN)NC(C)=C(C(=O)OC)C1c1ccccc1Cl` (configuration not stated), the growth was 11.4% in experiment [1]; 72.3% in experiment [2]; 102% in experiment [3]; 52.8% in [4]; 66.9% in experiment [5]; 60.5% in experiment [18]. Further, the growth in experiment [7] was 32.3%; in experiment [8], 75.9%; in experiment [9], 90.2%; in experiment [19], 83.9%; in experiment [10], 75.9%; in experiment [11], 45.4%. The growth in experiment [20] is 67.8%; in experiment [12], 43.8%; in experiment [13], 64.5%; in experiment [14], 62.4%; in [15] it was 66.2%; in experiment [16], 67%.

On to `CCC1(c2ccccc2)Oc2ccccc2-n2c(C#N)c3ccccc3c2C1=O` (configuration not stated), for which the growth in experiment [1] is 96.8%; in [2] it was 95.9%; in experiment [3], 106%; in experiment [4] it was 96.7%; in [5], 93.8%; in experiment [6] it was 100%. Further, the growth was 103% in [7]; 114% in experiment [8]; 103% in experiment [9]; 95.6% in [10]; 86.6% in experiment [11]; 96.5% in experiment [12]. Besides, the growth in experiment [13] was 100%; in experiment [14], 97%; in experiment [15], 95.6%; in experiment [16], 91%; in [17], 89.2%.

For `Cc1c(N(C)CS(=O)(=O)O)c(=O)n(-c2ccccc2)n1C`, the growth is 97.7% in [1]; 111% in experiment [2]; 101% in [3]; 100% in experiment [4]; 94.8% in experiment [5]; 96.9% in experiment [18]. The growth was 104% in experiment [7]; 108% in [8]; 106% in experiment [9]; 93.1% in [19]; 93.9% in [10]; 79.9% in [11]. For the same compound, the growth is 108% in experiment [20]; 101% in experiment [12]; 98.8% in [13]; 109% in [14]; 96.9% in experiment [15]; 83% in experiment [16].

`CC[C@@H]1OC(=O)[C@H](C)[C@@H](O[C@H]2C[C@@](C)(OC)[C@@H](O)[C@H](C)O2)[C@H](C)[C@@H](O[C@@H]2O[C@H](C)C[C@H](N(C)C)[C@H]2O)[C@](C)(O)C[C@@H](C)[C@@H]2N[C@@H](COCCOC)O[C@H]([C@H]2C)[C@]1(C)O`: the growth in [1] is 103%; in experiment [2] it was 77.4%; in [3], 104%; in [4], 96.6%; in experiment [5], 111%; in experiment [18], 109%. Also, the growth in [7] was 94.8%; in experiment [8], 109%; in experiment [9], 121%; in experiment [19], 102%; in experiment [10] it was 98.9%; in [11], 81.5%. Also, the growth in experiment [20] is 119%; in experiment [12], 102%; in experiment [13] it was 96.6%; in experiment [14], 119%; in [15], 82.4%; in experiment [16], 90.1%.

In the case of `CC[C@]1(O)CC2CN(CCc3c([nH]c4ccccc34)[C@@](C(=O)OC)(c3cc4c(cc3OC)N(C)[C@H]3[C@@](O)(C(=O)OC)[C@H](OC(C)=O)[C@]5(CC)C=CCN6CC[C@]43[C@@H]65)C2)C1` (some centres not stated), the growth in experiment [1] is 3.18% (active); in experiment [2], 5.29% (active); in experiment [3] it was 43.8%; in experiment [4] it was 17.3%; in experiment [5] it was 28.1%; in experiment [6], -61.3% (active). The growth in experiment [7] was 18.9%; in [8], 68.1%; in [9], 34.3%; in experiment [19], 49.6%; in experiment [10] it was 39.6%; in experiment [11], 18.9%. Besides, the growth in [20] is 62.6%; in [12] it was 21.9%; in [13], 26.8%; in experiment [14], -15.6% (active); in experiment [15], 10.7%; in experiment [16], 16.4%.

The values are drawn from PubChem BioAssay (NCI).
